Measured values published in PubChem BioAssay (EPA / NIEHS).
“And” between values parts separate entries of the source, which are not always exact repeats. Equal values may be shown once. Records with an inconclusive call do not appear. Some compounds were tested as several samples or in several runs, with calls that do not always agree. The source made the active and inactive calls. How the source made its calls: active means hit-call score of the fitted dose curve at least 0.9, where 1 is the maximum; inconclusive means response in the unintended direction; inactive means score below 0.9.

Key:
[1] = ATG_M_06_XSP2: Attagene TRANS-FACTORIAL Multi-Species (XSP2) HepG2 Assay for M06 Transcription Factor (Internal Marker) (AID 2283811);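 further: hits are increases in signal above the DMSO baseline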
In short: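 Cells of the human liver line HepG2 carried transfected reporter transcription units and were treated for 24 h. Induced reporter transcripts were detected by fluorescence after RT-PCR and capillary electrophoresis, with activity fitted in the gain direction against DMSO.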

[2] = test system: turtle Estrogen Receptor (ERa), gene 101933533; assay: ATG_trERa_XSP2: Attagene TRANS-FACTORIAL Multi-Species (XSP2) HepG2 Assay for turtle Estrogen Receptor (ERa) (AID 2283812);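 further: actives raise reporter signal above DMSO so AC50 reflects agonist activity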
In short: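 Readout is reporter mRNA quantified by RT-PCR with capillary electrophoresis after 24 h compound exposure, increase relative to DMSO. Uses transiently transfected human HepG2 liver cells carrying a chimeric turtle ERa-Gal4 receptor driving GAL4-UAS reporters.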

[3] = test system: zebrafish Estrogen Receptor (ER2a), gene 317734; assay: ATG_zfER2a_XSP2: Attagene TRANS-FACTORIAL Multi-Species (XSP2) HepG2 Assay for zebrafish Estrogen Receptor (ER2a) (AID 2283818);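 further: hits raise reporter mRNA so AC50 reflects activation of zebrafish ER2a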
In short: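 Multiplexed trans-reporter readout: RT-PCR then capillary electrophoresis of reporter transcripts after 24 h compound treatment. Human HepG2 carries transfected zebrafish ER2a-Gal4 chimera; 3 nM 6-alpha-fluorotestosterone plus 1.5 nM norgestrel present. Induction scored against DMSO.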

[4] = test system: chicken Androgen Receptor (AR), gene 422165; assay: ATG_chAR_XSP2: Attagene TRANS-FACTORIAL Multi-Species (XSP2) HepG2 Assay for chicken Androgen Receptor (AR) (AID 2283819);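 further: hits raise reporter mRNA above DMSO so potency is for activation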
In short: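 Readout is reporter mRNA induction via RT-PCR/capillary electrophoresis after 24 h chemical exposure, positive direction relative to DMSO. Transiently transfected HepG2 express chimeric chicken AR–GAL4; AR stimulated by 3 nM 6-alpha-fluorotestosterone and 1.5 nM norgestrel.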

[5] = test system: frog Estrogen Receptor (ER), gene 398734; assay: ATG_frER1_XSP2: Attagene TRANS-FACTORIAL Multi-Species (XSP2) HepG2 Assay for frog Estrogen Receptor (ER) (AID 2283821);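 further: hits raise reporter mRNA above DMSO baseline so potency means agonist or activator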
In short: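 Gain-of-signal mRNA reporter assay, HepG2 human liver cells, 24 h dosing; transcripts read by fluorescent RT-PCR fragment analysis, DMSO as negative control.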

[6] = test system: zebrafish Estrogen Receptor (ER2b), gene 317733; assay: ATG_zfER2b_XSP2: Attagene TRANS-FACTORIAL Multi-Species (XSP2) HepG2 Assay for zebrafish Estrogen Receptor (ER2b) (AID 2283823);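 further: fitted upward as reporter gain over DMSO so potency reflects activation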
In short: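 In this multiplexed trans-activation format, HepG2 cells expressing exogenous NR-Gal4 fusions drive GAL4-UAS reporters. Exposure lasts 24 h, and reporter mRNA induction is read by RT-PCR with capillary electrophoresis detection.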

[7] = ATG_M_32_XSP2: Attagene TRANS-FACTORIAL Multi-Species (XSP2) HepG2 Assay for M19 Transcription Factor (Internal Marker) (AID 2283826)
In short: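 Total RNA is taken from compound-treated HepG2 cells after 24 h and reverse-transcribed; reporter cDNA is PCR-amplified, end-labelled with 6-FAM, digested with HpaI for 2h at 37 C and sized by capillary electrophoresis. Activity is fitted in the positive direction against DMSO.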

[8] = biological target: Peroxisome proliferator-activated receptor gamma (Homo sapiens) (UniProt P37231); assay: ATG_hPPARg_XSP2: Attagene TRANS-FACTORIAL Multi-Species (XSP2) HepG2 Assay for human Peroxisome Proliferator-activated Receptor gamma (PPARg) (AID 2283829);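 further: actives raise reporter mRNA above DMSO so AC50 reflects PPARg activation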
In short: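 Multiplexed transactivation in transfected HepG2 liver cells. Gal4-chimeric receptor activity reported as induced reporter transcript after 24 h.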

[9] = biological target: mouse Peroxisome Proliferator-activated Receptor gamma (PPARg), Pparg (gene 19016) (UniProt P37238); assay: ATG_mPPARg_XSP2: Attagene TRANS-FACTORIAL Multi-Species (XSP2) HepG2 Assay for mouse Peroxisome Proliferator-activated Receptor gamma (PPARg) (AID 2283830);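 further: hits are gains in reporter mRNA above DMSO so AC50 marks activation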
In short: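 Multiplexed TRANS reporter readout: after 24 h chemical exposure of transfected HepG2 cells (with 3 nM 6-alpha-fluorotestosterone, 1.5 nM norgestrel present), RNA reverse-transcribed, amplified, 6-FAM-labelled and resolved by capillary electrophoresis; mouse PPARg-Gal4 induction scored against DMSO.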

[10] = biological target: Nuclear receptor subfamily 1 group I member 2 (Mus musculus) (UniProt O54915); assay: ATG_mPXR_XSP2: Attagene TRANS-FACTORIAL Multi-Species (XSP1) HepG2 Assay for mouse Pregnane X Receptor (PXR) (AID 2283831)
In short: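 Human liver HepG2 cells expressing exogenous receptor-GAL4 chimeras were exposed to test chemicals for 24 h. Induction of reporter mRNA was scored as gain of fluorescence signal over DMSO controls.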

[11] = test system: zebrafish Peroxisome Proliferator-activated Receptor gamma (PPARg), gene 557037; assay: ATG_zfPPARg_XSP2: Attagene TRANS-FACTORIAL Multi-Species (XSP2) HepG2 Assay for zebrafish Peroxisome Proliferator-activated Receptor gamma (PPARg) (AID 2283833);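 further: reporter mRNA from a zebrafish PPARg GAL4 chimera measured by RT-PCR and capillary electrophoresis; actives increase reporter signal over DMSO so AC50 reflects activation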
In short: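 Cell-based transactivation of a chimeric zebrafish PPARg-GAL4 receptor was assessed in transiently transfected HepG2 cells after 24 h of treatment. Reporter mRNA induction, detected fluorescently after RT-PCR, was analysed in the positive direction against DMSO.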

[12] = biological target: Estrogen receptor beta (Homo sapiens) (UniProt Q92731); assay: ATG_hERb_XSP2: Attagene TRANS-FACTORIAL Multi-Species (XSP2) HepG2 Assay for human Estrogen Receptor (ERb) (AID 2283813);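 further: actives raise reporter mRNA above DMSO so AC50 reflects agonist induction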
In short: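 Transient TRANS reporter system in HepG2: after 24 h of chemical, RNA is reverse-transcribed, reporter cDNA amplified, FAM-labelled and sized by capillary electrophoresis. Induction of the human ERb-Gal4 reporter is measured relative to DMSO.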

[13] = biological target: zebrafish Estrogen Receptor (ER1), esr1 (gene 259252) (UniProt P57717); assay: ATG_zfER1_XSP2: Attagene TRANS-FACTORIAL Multi-Species (XSP2) HepG2 Assay for zebrafish Estrogen Receptor (ER1) (AID 2283816)
In short: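 After 24 h compound exposure, RNA from transfected HepG2 cells was reverse-transcribed and reporter transcripts resolved by capillary electrophoresis. The TRANS format reads exogenous zebrafish ER1-Gal4 chimera activity on GAL4-UAS elements; gain of signal against DMSO.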

[14] = biological target: Estrogen receptor (Homo sapiens) (UniProt P03372); assay: ATG_hERa_XSP2: Attagene TRANS-FACTORIAL Multi-Species (XSP2) HepG2 Assay for human Estrogen Receptor (ERa) (AID 2283827)
In short: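 Trans-activation of exogenous human ERa-Gal4 chimera read in HepG2 as reporter transcript after 24 h exposure; medium included 3 nM 6-alpha-fluorotestosterone and 1.5 nM norgestrel. Quantified by RT-PCR with capillary electrophoresis, positive-direction fitting against DMSO.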

[15] = test system: frog Estrogen Receptor (ER2), gene 100174814; assay: ATG_frER2_XSP2: Attagene TRANS-FACTORIAL Multi-Species (XSP2) HepG2 Assay for frog Estrogen Receptor (ER2) (AID 2283828)
In short: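 Induction of reporter mRNA, baseline set by DMSO, is the endpoint. The panel was run in transfected HepG2 cells over 24 h, with 3 nM 6-alpha-fluorotestosterone and 1.5 nM norgestrel present to stimulate androgen receptor.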

[16] = biological target: zebrafish Thyroid Hormone Receptor alpha (TRa), thraa (gene 30670) (UniProt Q98867); assay: ATG_zfTRa_XSP2: Attagene TRANS-FACTORIAL Multi-Species (XSP1) HepG2 Assay for zebrafish Thyroid Hormone Receptor alpha (TRa) (AID 2283832);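 further: actives raise zebrafish TRa-Gal4 reporter transcript above DMSO baseline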
In short: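 HepG2, transient MRTU transfection, exogenous NR-Gal4 chimeras; 24 h dosing; mRNA readout via RT-PCR/CE fluorescence; positive direction vs DMSO.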

[17] = biological target: GAL4 Transcription Factor (Internal Marker), GAL4 (gene 855828) (UniProt P04386); assay: ATG_GAL4_XSP2: Attagene TRANS-FACTORIAL Multi-Species (XSP2) HepG2 Assay for GAL4 Transcription Factor (Internal Marker) (AID 2283814);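 further: GAL4 reporter mRNA background control in MRTU transfected cells not a receptor target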
In short: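 Background-control readout: gain-of-signal fitted against DMSO. After 24 h exposure of transfected HepG2 (MRTU, GAL4-UAS reporters; 3 nM 6-alpha-fluorotestosterone, 1.5 nM norgestrel present), transcripts quantified by RT-PCR and capillary electrophoresis fluorescence.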

[18] = ATG_M_19_XSP2: Attagene TRANS-FACTORIAL Multi-Species (XSP2) HepG2 Assay for M32 Transcription Factor (Internal Marker) (AID 2283822)
In short: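 Internal background marker in a multi-species nuclear receptor TRANS panel: transfected HepG2 cells exposed 24 h, with 3 nM 6-alpha-fluorotestosterone and 1.5 nM norgestrel present. Readout is RT-PCR of reporter transcripts resolved by capillary electrophoresis, gain-of-signal versus DMSO.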

[19] = test system: frog Androgen Receptor (AR), gene 399456; assay: ATG_frAR_XSP2: Attagene TRANS-FACTORIAL Multi-Species (XSP2) HepG2 Assay for frog Androgen Receptor (AR) (AID 2283824);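 further: reporter mRNA from GAL4-UAS units driven by Xenopus AR-Gal4 chimera; actives raise reporter signal above DMSO so AC50 reflects agonist-like induction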
In short: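 Reporter transcript induction, read by RT-PCR with fluorescent capillary electrophoresis, in human liver HepG2 cells carrying an exogenous Xenopus AR-Gal4 fusion and GAL4-driven reporters; chemical exposure 24 hours, activity scored upward against DMSO controls.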

[20] = test system: turtle Androgen Receptor (AR), gene 101947425; assay: ATG_trAR_XSP2: Attagene TRANS-FACTORIAL Multi-Species (XSP2) HepG2 Assay for turtle Androgen Receptor (AR) (AID 2283815)
In short: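 Reporter transcripts were quantified via RT-PCR and capillary electrophoresis and fitted upward against DMSO. Transiently transfected human HepG2 cells carrying NR-Gal4 chimeras were exposed 24 h, with 3 nM 6-alpha-fluorotestosterone plus 1.5 nM norgestrel added.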

Measured: AC50

Estrogen receptor beta (Homo sapiens), sequence (Q92731 whole entry, looked up, the tested form may be a part): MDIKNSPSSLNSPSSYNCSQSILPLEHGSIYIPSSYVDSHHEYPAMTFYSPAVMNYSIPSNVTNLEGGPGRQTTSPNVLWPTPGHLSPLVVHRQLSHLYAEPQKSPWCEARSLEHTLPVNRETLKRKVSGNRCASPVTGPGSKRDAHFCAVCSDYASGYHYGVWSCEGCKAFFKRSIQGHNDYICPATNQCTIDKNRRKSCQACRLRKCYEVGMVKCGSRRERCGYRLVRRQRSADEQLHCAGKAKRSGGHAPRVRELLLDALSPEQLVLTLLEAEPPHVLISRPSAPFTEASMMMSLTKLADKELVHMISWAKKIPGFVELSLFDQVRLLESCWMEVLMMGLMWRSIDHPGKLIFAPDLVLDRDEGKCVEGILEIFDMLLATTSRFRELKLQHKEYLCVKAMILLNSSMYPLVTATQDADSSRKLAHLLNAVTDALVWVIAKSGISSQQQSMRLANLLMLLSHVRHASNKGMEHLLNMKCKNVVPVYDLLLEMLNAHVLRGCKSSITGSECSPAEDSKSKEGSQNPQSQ
mouse Peroxisome Proliferator-activated Receptor gamma (PPARg), Pparg (gene 19016), sequence (P37238 whole entry, looked up, the tested form may be a part): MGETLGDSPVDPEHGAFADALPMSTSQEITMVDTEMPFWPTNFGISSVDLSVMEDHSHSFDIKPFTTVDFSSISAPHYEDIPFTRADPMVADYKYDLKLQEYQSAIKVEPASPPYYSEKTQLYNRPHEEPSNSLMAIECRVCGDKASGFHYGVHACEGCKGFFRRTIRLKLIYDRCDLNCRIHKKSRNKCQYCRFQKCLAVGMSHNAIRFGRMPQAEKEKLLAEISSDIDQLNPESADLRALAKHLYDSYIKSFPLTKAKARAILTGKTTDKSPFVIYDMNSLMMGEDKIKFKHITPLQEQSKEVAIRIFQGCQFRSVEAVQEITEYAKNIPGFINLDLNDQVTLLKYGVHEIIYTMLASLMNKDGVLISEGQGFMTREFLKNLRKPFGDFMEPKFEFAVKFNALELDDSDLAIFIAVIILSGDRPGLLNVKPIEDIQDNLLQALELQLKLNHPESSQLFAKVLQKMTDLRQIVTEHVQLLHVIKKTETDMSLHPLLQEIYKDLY
Nuclear receptor subfamily 1 group I member 2 (Mus musculus), sequence (O54915 whole entry, looked up, the tested form may be a part): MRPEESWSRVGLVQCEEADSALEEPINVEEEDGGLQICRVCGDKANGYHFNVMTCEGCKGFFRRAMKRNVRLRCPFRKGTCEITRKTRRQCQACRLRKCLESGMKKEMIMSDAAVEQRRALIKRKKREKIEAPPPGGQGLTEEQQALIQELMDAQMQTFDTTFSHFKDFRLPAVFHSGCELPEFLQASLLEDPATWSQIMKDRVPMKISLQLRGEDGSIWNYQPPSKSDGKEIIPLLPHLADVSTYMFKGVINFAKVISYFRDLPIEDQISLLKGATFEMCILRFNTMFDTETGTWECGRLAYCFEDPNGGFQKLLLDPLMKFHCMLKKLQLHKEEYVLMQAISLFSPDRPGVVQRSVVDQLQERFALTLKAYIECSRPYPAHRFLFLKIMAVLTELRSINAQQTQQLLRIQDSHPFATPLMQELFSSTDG
GAL4 Transcription Factor (Internal Marker), GAL4 (gene 855828), sequence (P04386 whole entry, looked up, the tested form may be a part): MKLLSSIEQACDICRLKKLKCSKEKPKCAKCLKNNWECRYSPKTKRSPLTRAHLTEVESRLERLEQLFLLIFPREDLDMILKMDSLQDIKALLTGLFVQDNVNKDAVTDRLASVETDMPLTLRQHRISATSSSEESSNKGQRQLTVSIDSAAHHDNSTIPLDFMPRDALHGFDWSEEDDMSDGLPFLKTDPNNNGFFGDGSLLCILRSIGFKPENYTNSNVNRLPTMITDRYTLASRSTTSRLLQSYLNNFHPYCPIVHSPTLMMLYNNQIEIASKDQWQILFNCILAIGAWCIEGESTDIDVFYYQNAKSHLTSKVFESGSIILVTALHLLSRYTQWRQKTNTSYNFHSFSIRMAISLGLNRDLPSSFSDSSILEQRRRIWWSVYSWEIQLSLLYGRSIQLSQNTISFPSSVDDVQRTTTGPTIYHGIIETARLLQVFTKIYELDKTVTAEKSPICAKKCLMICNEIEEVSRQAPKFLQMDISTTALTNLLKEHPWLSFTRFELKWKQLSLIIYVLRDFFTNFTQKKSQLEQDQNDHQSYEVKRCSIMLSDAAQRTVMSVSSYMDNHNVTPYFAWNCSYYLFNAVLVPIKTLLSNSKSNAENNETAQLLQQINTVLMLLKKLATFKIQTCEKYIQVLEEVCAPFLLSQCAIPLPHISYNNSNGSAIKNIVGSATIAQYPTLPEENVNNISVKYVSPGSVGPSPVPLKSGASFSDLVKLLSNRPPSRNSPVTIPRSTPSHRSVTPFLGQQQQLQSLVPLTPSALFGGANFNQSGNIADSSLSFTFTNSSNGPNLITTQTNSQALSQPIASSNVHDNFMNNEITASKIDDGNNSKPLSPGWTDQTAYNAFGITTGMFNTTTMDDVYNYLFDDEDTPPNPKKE
zebrafish Estrogen Receptor (ER1), esr1 (gene 259252), sequence (P57717 whole entry, looked up, the tested form may be a part): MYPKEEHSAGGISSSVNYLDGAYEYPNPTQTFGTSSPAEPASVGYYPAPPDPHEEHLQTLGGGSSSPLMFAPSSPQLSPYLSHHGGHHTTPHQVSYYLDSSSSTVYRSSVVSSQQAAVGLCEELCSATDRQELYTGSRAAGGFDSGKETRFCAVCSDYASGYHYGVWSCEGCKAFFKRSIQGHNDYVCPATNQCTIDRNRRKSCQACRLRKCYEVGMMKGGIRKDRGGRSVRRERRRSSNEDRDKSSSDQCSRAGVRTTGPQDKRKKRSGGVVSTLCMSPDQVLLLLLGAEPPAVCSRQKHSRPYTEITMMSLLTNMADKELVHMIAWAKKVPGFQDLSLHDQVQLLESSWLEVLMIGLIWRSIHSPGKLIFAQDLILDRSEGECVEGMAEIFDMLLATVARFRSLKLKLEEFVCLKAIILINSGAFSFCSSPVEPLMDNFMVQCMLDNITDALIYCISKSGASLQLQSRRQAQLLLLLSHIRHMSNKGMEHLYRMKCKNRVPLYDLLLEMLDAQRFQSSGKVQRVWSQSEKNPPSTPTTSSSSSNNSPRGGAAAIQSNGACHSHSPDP
Peroxisome proliferator-activated receptor gamma (Homo sapiens), sequence (P37231 whole entry, looked up, the tested form may be a part): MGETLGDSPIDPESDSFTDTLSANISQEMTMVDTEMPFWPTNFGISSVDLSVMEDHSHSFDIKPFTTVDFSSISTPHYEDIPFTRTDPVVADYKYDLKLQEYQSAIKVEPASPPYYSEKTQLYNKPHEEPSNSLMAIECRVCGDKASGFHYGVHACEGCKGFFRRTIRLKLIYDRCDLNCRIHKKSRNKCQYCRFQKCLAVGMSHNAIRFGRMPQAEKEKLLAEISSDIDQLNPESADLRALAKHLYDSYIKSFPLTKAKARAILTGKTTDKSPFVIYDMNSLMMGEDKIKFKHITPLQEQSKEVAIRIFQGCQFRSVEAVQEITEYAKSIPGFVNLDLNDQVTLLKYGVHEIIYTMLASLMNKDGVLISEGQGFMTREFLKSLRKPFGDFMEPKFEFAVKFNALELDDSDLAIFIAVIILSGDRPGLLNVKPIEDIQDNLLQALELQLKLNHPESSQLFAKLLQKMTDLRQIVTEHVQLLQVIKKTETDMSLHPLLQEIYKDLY
Estrogen receptor (Homo sapiens), sequence (P03372 whole entry, looked up, the tested form may be a part): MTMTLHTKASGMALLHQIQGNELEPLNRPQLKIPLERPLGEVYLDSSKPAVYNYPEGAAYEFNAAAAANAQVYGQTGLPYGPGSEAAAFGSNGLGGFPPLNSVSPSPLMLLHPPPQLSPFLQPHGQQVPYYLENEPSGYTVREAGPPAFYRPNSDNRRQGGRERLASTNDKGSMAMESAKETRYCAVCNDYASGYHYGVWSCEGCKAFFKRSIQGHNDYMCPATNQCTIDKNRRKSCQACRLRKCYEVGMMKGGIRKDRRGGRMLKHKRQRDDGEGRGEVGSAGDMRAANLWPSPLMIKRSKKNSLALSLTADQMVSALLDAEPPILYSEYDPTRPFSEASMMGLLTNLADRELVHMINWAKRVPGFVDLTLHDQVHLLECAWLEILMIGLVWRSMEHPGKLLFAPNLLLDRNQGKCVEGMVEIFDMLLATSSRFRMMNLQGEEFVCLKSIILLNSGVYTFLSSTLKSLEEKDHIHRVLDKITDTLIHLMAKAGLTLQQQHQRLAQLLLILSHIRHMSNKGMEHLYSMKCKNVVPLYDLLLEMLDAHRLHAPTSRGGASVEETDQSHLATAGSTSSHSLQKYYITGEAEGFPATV
zebrafish Thyroid Hormone Receptor alpha (TRa), thraa (gene 30670), sequence (Q98867 whole entry, looked up, the tested form may be a part): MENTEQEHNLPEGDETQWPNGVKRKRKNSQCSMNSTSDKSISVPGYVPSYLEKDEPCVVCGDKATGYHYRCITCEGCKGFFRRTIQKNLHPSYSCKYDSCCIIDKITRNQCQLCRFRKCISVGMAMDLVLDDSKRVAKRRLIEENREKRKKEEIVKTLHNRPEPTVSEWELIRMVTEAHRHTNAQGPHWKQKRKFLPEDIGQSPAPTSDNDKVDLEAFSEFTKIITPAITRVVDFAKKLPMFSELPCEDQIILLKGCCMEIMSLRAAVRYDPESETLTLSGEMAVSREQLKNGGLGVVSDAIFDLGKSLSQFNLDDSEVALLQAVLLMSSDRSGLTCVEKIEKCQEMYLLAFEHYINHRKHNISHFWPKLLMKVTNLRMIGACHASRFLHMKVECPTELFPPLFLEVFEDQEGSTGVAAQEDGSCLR

O=S(=O)(O)C(F)(F)C(F)(F)C(F)(F)C(F)(F)C(F)(F)C(F)(F)C(F)(F)C(F)(F)F
active: [6] 146 µM | [8] 119 µM | [9] 145 µM
inactive: [1] | [2] | [3] | [4] | [5] | [7] | [10] | [11]

CC(C)(C)C(O)/C(=C\c1ccc(Cl)cc1Cl)n1cncn1 (centres undefined)
inactive: [1] | [2] | [12] | [13] | [3] | [5] | [7] | [16] | [11]
active: [12] 8.38 µM | [6] 44 µM and 14.4 µM | [14] 13.2 µM and 17 µM | [15] 23.1 µM and 8.13 µM | [8] 46.7 µM and 47.6 µM | [9] 33.4 µM and 20.8 µM | [10] 1.24 µM and 1.41 µM

CCCN(CCOc1c(Cl)cc(Cl)cc1Cl)C(=O)n1ccnc1
active: [8] 16.6 µM | [9] 20.4 µM | [10] 0.108 µM
not listed: [4] | [14] | [17] | [18] | [19] | [20]
inactive: all other assays above

COP(=S)(OC)Oc1ccc(SC)c(C)c1
active: [2] 5.17 µM | [3] 27.8 µM | [5] 27.3 µM | [6] 59 µM | [14] 8.43 µM | [15] 26.8 µM | [8] 34.2 µM | [9] 35.8 µM | [10] 1.94 µM
inactive: [1] | [12] | [17] | [13] | [16] | [11]

Oc1ccc(Cl)cc1Cc1ccccc1
active: [6] 14.6 µM | [8] 10 µM
inactive: [1] | [2] | [12] | [17] | [3] | [15] | [9] | [10] | [11]

O=C(O)C(F)(F)C(F)(F)C(F)(F)C(F)(F)C(F)(F)C(F)(F)C(F)(F)F
inactive: [1] | [4] | [5] | [18] | [19] | [7] | [11]
active: [2] 35.5 µM | [12] 38.4 µM | [3] 100 µM | [6] 124 µM | [15] 64.1 µM

COP(=S)(OC)Oc1ccc([N+](=O)[O-])cc1
active: [2] 29.6 µM and 23.1 µM | [12] 26.8 µM | [3] 26.7 µM | [6] 39.3 µM | [14] 31.1 µM and 40.7 µM | [15] 100 µM and 36.9 µM | [8] 27.7 µM | [9] 27 µM | [10] 41.4 µM
inactive: [12] | [17] | [13] | [3] | [5] | [18] | [6] | [8] | [9] | [10] | [16] | [11]

CCCN(CCC)c1c([N+](=O)[O-])cc(C(F)(F)F)cc1[N+](=O)[O-]
active: [6] 69.9 µM | [14] 18.8 µM | [15] 100 µM | [10] 1.88 µM
not listed: [4] | [11] | [12] | [19] | [20]
inactive: all other assays above

CCOCN(C(=O)CCl)c1c(C)cccc1CC
active: [6] 100 µM | [8] 1.01 µM | [9] 2.14 µM | [10] 5.1 µM
inactive: [18] | [7] | [15]

O=S1OCC2C(CO1)C1(Cl)C(Cl)=C(Cl)C2(Cl)C1(Cl)Cl (centres undefined)
inactive: [1] | [13] | [5] | [15] | [8] | [10] | [16]
active: [2] 2.06 µM | [6] 10 µM | [14] 1.04 µM

CC1(C)C(C=C(Cl)Cl)C1C(=O)OC(C#N)c1ccc(F)c(Oc2ccccc2)c1 (centres undefined)
active: [8] 20.5 µM | [9] 10.9 µM | [10] 1.97 µM | [11] 19.8 µM
not listed: [1] | [6] | [12] | [13] | [15] | [19]
inactive: all other assays above

Oc1cc(Cl)ccc1Oc1ccc(Cl)cc1Cl
inactive: [1] | [2] | [5] | [7] | [15] | [16] | [11]
active: [17] 15.8 µM | [3] 14.1 µM | [6] 16.1 µM | [8] 11.1 µM | [9] 15 µM | [10] 11.1 µM
